High-throughput results deposited in PubChem by National Center for Advancing Translational Sciences (NCATS).
Pf growth 96h: P. falciparum growth inhibition at 96 hour, primary screen for plastid delayed-death inhibitors; P. falciparum luciferase reporter growth, 96 h; Potency, µM (titrated, usually from 28.7 µM), inactives show at the highest dose activity change, negative = inhibition, hits mostly inhibitors; hit rate 6.9% among 320,000; AID 504834; also: % is scaled to controls: 0 for no effect and ±100 for the full control effect
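96 h incubation, 37 C, 5% CO2, of luciferase-reporter P. falciparum-infected RBCs (2% hematocrit, 0.05% parasitemia final) with test compounds; endpoint luminescence.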
AMA1-RON2 inh: inhibitors of Plasmodium falciparum AMA1-RON2 interaction; hit rate 0.2% among 360,000; AID 720542; AlphaScreen AMA1-biotinylated RON2 peptide binding; Potency, µM (highest dose often 58.2 µM), for inactives: at the top dose activity change, negative = inhibition, hits mostly inhibitors;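 also: 0% = vehicle wells and -100% = peptide control; nearly all actives have a fitted effect of over 45% in size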
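AMA1 (3D7) with his tag at 25 nM final met compounds first, then biotinylated RON2 peptide at 25 nM; detection used donor plus acceptor beads, 10 µg/mL apiece, read by AlphaScreen after 30 min at room temperature.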
Pf growth 48h: P. falciparum growth inhibition at 48 hours (one generation); P. falciparum luciferase growth in erythrocytes, 48 h; Potency, µM (highest dose often 28.7 µM), for inactives: at the top dose activity change, negative = inhibition, usual class: inhibitors; hit rate 5.9% among 310,000; AID 504832; also: % is scaled to controls: 0 for no effect and ±100 for the full control effect
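Parasite viability was followed by luminescence of a genomically integrated firefly luciferase. Cultures held 0.1% parasitemia at 2% hematocrit (final), incubated under 5% CO2 at 37 C.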
NS1 function inh: blocks influenza NS1 protein function | Potency, µM (highest dose often 46.1 µM), for inactives: at the highest dose activity, positive = more growth | AID 2326 | hit rate 0.4% among 270,000; calls by dose curve; also: actives are rising curves; nearly all actives have a fitted effect of over 50% in size
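Growth recovery, yeast-based: influenza A NS1 expressed in S. cerevisiae causes slow growth, and suppressors are detected by OD600. The parent strain without NS1 is used as positive control.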
Sm TGR block: S. mansoni TGR enzyme inhibition. purified TGR, DTNB reduction, TNB absorbance 405 nm. AID 485364. Potency, µM (highest dose often 114 µM), without a hit: top-dose activity change, negative = inhibition, actives largely listed as inhibitors. hit rate 3% among 360,000; also: % is scaled to controls: 0 for no effect and ±100 for the full control effect; nearly all actives have a fitted effect of over 60% in size
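TGR 20 nM + NADPH 100 uM (dispensed conc.), cpd preinc 15 min RT; start with NADPH (500 uM addition) then DTNB (15 mM addition). Kinetic TNB absorbance, 405 nm filter. Four-parameter Hill fit across titration.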
An asterisk follows results filed as active; ? = inconclusive; / = no result shown. This is a sample that favours compounds with a hit; in the whole collection about 11% have one here. Unless noted, calls follow the shape of the dose curve; as a rule, active = well fitted curve in the direction sought with a large enough effect; inconclusive = small, poorly fitted or top-dose-only effect, or another doubt; inactive = no such curve, though single readings can be large; an effect the other way counts as inactive or inconclusive. Potency is read from the fitted curve at half-maximal effect.

SMILES	Pf growth 96h	AMA1-RON2 inh	Pf growth 48h	NS1 function inh	Sm TGR block
COc1ccc(C(CCN2CCCC2)c2c(O)cc(OC)cc2OC)cc1 (centres undefined)	2.9µM*	24%	?	?	?
CCN(CC)C(=O)C1=C(C)N(CCCOC)C(=O)C(CC(=O)NCC2CCCCC2)C1 (centres undefined)	/	-5%	/	/	/
COc1ccc(N(CC(=O)NCCSCc2ccccc2Cl)S(C)(=O)=O)cc1Cl	?	-8%	-17%	-4%	7%
COc1ccc(NC(=O)C(=O)NCCc2ccc(OC)c(OC)c2)c(OC)c1	/	/	/	/	2%
O=C(Nc1c(-c2ccccc2)[nH][nH]c1=O)c1cccc(C(F)(F)F)c1	/	-3%	/	/	/
Cc1c(-c2ccco2)[n+](=O)c2c(n1[O-])CCC2	15µM*	9%	18%	8%	-4%
Cn1cccc1Cc1nnc(SCC(=O)Nc2ccc(F)cc2)n1-c1ccc(F)cc1	31%	-10%	?	-28%	?
C=CCOc1c(Cl)cc(CNc2ccc(N(C)C)cc2)cc1OC	?	-24%	?	28%	18µM*
CN(c1ccccc1)S(=O)(=O)c1cccc(NC(=O)c2ccc3ncsc3c2)c1	10µM*	-24%	?	1%	-4%
COc1cc(CNCc2ccco2)cc(OC)c1O	26%	-1%	28%	18%	16µM*
CCN(CC(=O)NCc1cccs1)C(=O)c1ccc(-c2cccc(C(F)(F)F)c2)o1	9.3µM*	-4%	?	/	?
COc1cc(-c2cc(C(=O)NCc3ccco3)c3ccccc3n2)cc(OC)c1OC	10µM*	-3%	?	1%	-6%
Cc1c(Cl)cc(C(C)C)c(O)c1CN1CCOCC1	/	-13%	/	/	/
Cc1cccc(S(=O)(=O)N2CCCc3ccccc32)c1	0%	16%	-45%	-9%	38%
Cc1cc(=O)c2cc(C(=O)Nc3ccccc3)ccc2[nH]1	/	/	/	/	7%
Cc1ccc(-n2nc(C(=O)Nc3ccc(F)cc3Cl)c(=O)n(C)c2=O)cc1	/	/	/	/	3%
CC(=O)Nc1ccc(NC(=O)c2ccnn2C)cc1	/	-2%	/	/	/
COCC(O)CNc1ccccc1 (centres undefined)	13µM*	-8%	32%	-3%	0%
O=C(CSc1n[nH]c(-c2ccccn2)n1)Nc1ccccc1F	10µM*	?	-11%	-3%	0%
C=C1c2cc3c(cc2NC(=S)N1Cc1ccccc1)OCO3	?	42%	12µM*	12%	-34%
COc1ccc(CC(=O)Nc2c3c(nn2C(C)(C)C)CS(=O)(=O)C3)cc1	31%	13%	3%	11%	-22%
CCc1ccc(NC(=O)CSc2nnc(Cc3cccn3C)n2-c2ccc(OC)cc2)cc1	8.3µM*	-11%	?	-37%	13%
CCCCNc1ncnc2c1cnn2-c1ccc(Cl)cc1	128%	-7%	45%	-10%	0%
O=C1/C(=C\c2cccs2)CCC/C1=C/c1cccs1	183%	/	134%	/	/
CCC1(c2ccccc2)ON(c2c(Br)cccc2Br)C1=O (centres undefined)	0.41µM*	14%	0.41µM*	/	0%
SMILES	Pf growth 96h	AMA1-RON2 inh	Pf growth 48h	NS1 function inh	Sm TGR block
CCOc1ccc(-c2cc(C(=O)NN3CCN(C)CC3)c3cc(Cl)ccc3n2)cc1	4.1µM*	/	2.3µM*	12%	-2%
Cc1ccc(C(=O)CCS(=O)(=O)c2ccc(Cl)cc2)cc1	-2%	-5%	5%	1%	0.35µM*
CCc1c(C)c2cc3c(c(C)c2oc1=O)OCN(CCc1ccc(OC)c(OC)c1)C3	/	/	/	/	0%
S=C(NCCCCc1ccccc1)NCc1ccccc1	?	23%	10%	-104%	0%
O=C(CN1CCc2ccccc2C1)Nc1ccccc1N1CCCCCC1	/	-23%	13µM*	-45%	5%
COc1ccc(NC(=O)COc2ccc(S(=O)(=O)NC3CCCCC3)cc2)cc1OC	/	/	/	/	0%
CC1NC(=O)NC1CCCCCC(=O)NCCc1ccccc1 (centres undefined)	/	1.5µM*	-29%	-14%	32µM*
COc1ccc(S(=O)(=O)N(C)C)cc1NC(=O)COC(=O)C1CC1	/	9%	/	/	/
CCOC(=O)C1=CC[C@H]2c3c(c4ccccc4n3C)C[C@H]1N2C	?	-1%	1%	/	-22%
COc1cc2c(cc1OC)C(=O)N1[C@H]3c4cc(Cl)ccc4OC[C@@H]3[C@H](c3ccccc3)[C@]1(C)C(=O)N2	9.3µM*	-7%	15µM*	/	-5%
Cc1ccc(Nc2nc(N)nc(CN3CCN(c4ccccc4F)CC3)n2)cc1	6.6µM*	?	?	?	-31%
CCOC(=O)C1=C(CS(=O)(=O)c2ccccc2)NC(=O)NC1c1ccccc1OCC (centres undefined)	?	0%	/	2%	25µM*
NS(=O)(=O)c1ccc(NC(=O)COC(=O)C2CC(=O)N(Cc3ccccc3)C2)cc1 (centres undefined)	3%	25%	25%	/	1%
Cn1cc(S(=O)(=O)N2CCOCC2)cc1C(=O)Nc1ccc(Cl)cc1	7.4µM*	25%	30%	-16%	-23%
Cc1ccc(CN2CCC(NC(=O)c3ccccc3)CC2)cc1	24%	-1%	5%	-2%	-10%
NC(=O)CCCSc1nc2ccccc2[nH]1	16%	11%	3%	/	-16%
O=C(CCCC(=O)c1ccccc1)Nc1ccc(O)cc1	10µM*	0%	-15%	-2%	-5%
